Measurements published in PubChem BioAssay AID2501 (Southern Research Specialized Biocontainment Screening …, 2010).
The whole screen tested about 2,200 compounds, of which about 1,200 (55%) were called active. No cut-off is given here; in the data, nearly all actives have IC50 up to about 92 µM. The set was probably picked from earlier hits. The list shows a part of the results.

Experiment: counter assay for TAg ATPase ADP read-out – biochemical, ADP-Hunter, fluorescence, counter-screen (AID 2501);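 note: purified T antigen ATPase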
Settings: series mostly up to 100 µM

| Compound | IC50 |
| --- | --- |
| Cc1cc(C)n2nc(C(=O)N/N=C/c3ccc(O)cc3)nc2n1 | 2.32 µM (active) |
| CCCNC(=O)c1ccc(CNc2c(N3CCC(C(=O)OCC)CC3)c(=O)c2=O)cc1 | inactive |
| CCCCCn1c(=O)c2ccccc2n2c(=S)[nH]nc12 | 11.7 µM (active) |
| COc1cc(SC#N)ccc1N=Cc1c(C)[nH]n(-c2ccc(C)cc2C)c1=O | inactive |
| Cc1ccc(-c2ccc(/C=C3\C(=O)ON=C3c3ccccc3)o2)c([N+](=O)[O-])c1 | inactive |
| CCOC(=O)C1=C(O)C(=O)N(Cc2cccnc2)C1c1ccc(OC)cc1 (configuration not stated) | inactive |
| Cn1c(=O)oc2cc(S(=O)(=O)Nc3ccc(O)cc3)ccc21 | 3.81 µM (active) |
| CCCC[C@@H]1CN=C(N)N1CCc1cc(C(F)(F)F)cc(C(F)(F)F)c1 | inactive |
| COc1ccc(CNS(=O)(=O)c2ccc3c(c2)N(C)CCO3)cc1 | inactive |
| O=C1/C(=C/c2ccncc2)SC(=S)N1Nc1ccccc1 | 77.6 µM (active) |
| Nc1cc(S(=O)(=O)c2ccc(O)c(N)c2)ccc1O | 3.9 µM (active) |
| Nc1ncc(N=Nc2cc(C(=O)O)ccc2Cl)s1 | 12.4 µM (active) |
| CC1OC(OCC2OC(Oc3c(-c4ccc(O)cc4)oc4cc(O)cc(O)c4c3=O)C(O)C(O)C2O)C(O)C(O)C1O (configuration not stated) | 30.9 µM (active) |
| Cc1ccn2cc(-c3ccc(O)c(O)c3)nc2c1 | 7.1 µM (active) |
| Cc1ccc(C2(CCNCc3ccco3)CCOC(C(C)C)C2)cc1 (configuration not stated) | inactive |
| CCOc1ccc(C(=O)N(Cc2ccc(OC)cc2)Cc2cc3cc(OC)ccc3[nH]c2=O)cc1 | inactive |
| C#CCOCCOCCOCCNc1nc(N2CCN(C(=O)CCCCCCCCCCNC(=O)[C@H](CCCCN)n3cc(C[C@@H](C)CC)nn3)CC2)nc(N2CCN(C(=O)CCCCCCCCCCNC(=O)[C@H](CCCCN)n3cc(C[C@@H](C)CC)nn3)CC2)n1 | inactive |
| CC1(C)Cc2c(C#N)c(N3CCCC3)nc(-c3ccco3)c2CO1 | inactive |
| CCN(CC)c1ccc(NC(=O)COC(=O)c2ccc3ccccc3n2)cc1 | 2.2 µM (active) |
| O=C(CS(=O)(=O)c1ccccc1)c1cc2cc(F)ccc2oc1=O | inactive |
| O=C1COc2ccc(C(=O)COC(=O)/C=C/c3ccc(Br)o3)cc2N1 | inactive |
| CCOc1cc(/C=N/NC(=O)CCc2n[nH]c(=O)[nH]c2=O)ccc1O | 9.46 µM (active) |
| O=C(O)C1OC(Oc2c(-c3ccc(O)c(O)c3)oc3cc(O)cc(O)c3c2=O)C(O)C(O)C1O (configuration not stated) | 8.72 µM (active) |
| COc1ccc(N=Cc2nc(-c3ccccc3)oc2OC(C)=O)cc1 | inactive |
| COC(=O)C1=C(C)N(Cc2ccccc2)C(=NCCCCO)N[C@H]1c1ccccc1 | inactive |

| Compound | IC50 |
| --- | --- |
| CCOc1ccccc1NC(=O)COC(=O)c1cccc(-c2ccc(OC(C)=O)cc2)c1 | inactive |
| N=C1/C(=C\c2ccc(-c3cccc(C(=O)O)c3)o2)C(=O)N=C2SC=C(c3ccccc3)N12 | inactive |
| Cc1ccc(-c2nnc(Nc3ccc(O)cc3)c3ccccc23)cc1S(=O)(=O)NCCO | 5.63 µM (active) |
| COc1cc(-c2nc3cccc(C)n3c2NCC2CCCO2)ccc1O (configuration not stated) | 41.9 µM (active) |
| CCOc1ccc(OCCC(=O)OCC(=O)N2CCN(S(=O)(=O)c3ccc(C)cc3)CC2)cc1 | 10.1 µM (active) |
| COc1ccccc1N1C(=O)C=C(Sc2nc(C)cc(C)n2)C1=O | inactive |
| Cc1cccc(NC(=S)N2CCCN(c3ncccc3[N+](=O)[O-])CC2)c1 | inactive |
| Cc1c(C(=O)Oc2ccc(-c3cnc4ccccc4n3)cc2)cccc1[N+](=O)[O-] | inactive |
| N#Cc1c(N)sc(=S)c2c1CCCCC2 | inactive |
| COc1cc(OC)cc(C(=O)NCC(=O)N2CCN(c3ccc(O)cc3)CC2)c1 | 8.71 µM (active) |
| COc1ccc(C(=O)Nc2ccc(O)c3ccccc23)cc1 | 13.1 µM (active) |
| O=c1cc(-c2ccccc2Cl)oc2cc(O)cc(O)c12 | inactive |
| CCC(C)[C@H](N)c1nnc(SCC(=O)Nc2cccc(Cl)c2)o1 (some centres not stated) | inactive |
| NNC(=O)c1cc(-c2ccccc2)sc1N | 8.67 µM (active) |
| N#CC1=C(N)n2c(s/c(=C\c3ccco3)c2=O)=C(C#N)C1c1ccco1 (configuration not stated) | inactive |
| O=C(OCCc1ccccc1)c1cc(O)c(O)c(O)c1 | 29.2 µM (active) |
| CCCCOC(=O)Nc1ccc(N(C)C)cc1 | 4.65 µM (active) |
| Oc1ccc(/C=N/NC(=S)NCC2CCCO2)cc1 (configuration not stated) | 2.58 µM (active) |
| O=C(CCn1cnc2ccccc21)N/N=C/c1ccc(O)cc1 | 7.9 µM (active) |
| O=C(/C=C/c1ccco1)Nc1cccc(C(=O)Nc2ccccc2C(=O)O)c1 | inactive |
| O=C(CCOc1ccccc1)N1CCN(c2ccc(O)cc2)CC1 | 3.56 µM (active) |
| CC(=O)NS(=O)(=O)c1ccc(N=c2ssc3c2-c2cc(C)ccc2NC3(C)C)cc1 | 74.3 µM (active) |
| CCOc1cc(/C=N/Nc2nc(-c3cccs3)c(NC(C)=O)s2)ccc1O | 9.71 µM (active) |
| COc1cc(/C=N/NC(=O)CNC(=O)c2ccco2)ccc1O | 2.71 µM (active) |
| COc1cc(/C=N/Nc2nc(N3CCCC3)nc(N3CCCC3)n2)ccc1O | 6.61 µM (active) |

| Compound | IC50 |
| --- | --- |
| O=c1[nH]c(/C=C\c2ccc(O)c(O)c2)nc(O)c1[N+](=O)[O-] | 5.5 µM (active) |
| CN(C)c1ccc(NC(=O)CN2CCC(N3CCCCC3)CC2)cc1 | 6.64 µM (active) |
| NC(=O)N/N=C/c1c(Sc2nnnn2-c2ccccc2)nc2ccccn2c1=O | inactive |
| COc1ccc(CCNC(=O)c2cc(-c3ccc4c(c3)OCO4)on2)cc1OC | inactive |
| COc1cc(/C=C2\C(=O)NN(c3ccccc3)C2=O)cc([N+](=O)[O-])c1O | 59.3 µM (active) |
| Cc1ccnc(-n2sc3ccccc3c2=O)n1 | 9.06 µM (active) |
| COC1=CC(=O)C(O)=C(CCCCCCC/C=C/CCCCCCCC2=C(O)C(=O)C=C(OC)C2=O)C1=O | inactive |
| COc1cc(OC)c(C2CC(=O)N3CN(c4ccc(C)cc4)CSC3=C2C#N)cc1OC (configuration not stated) | 68 µM (active) |
| CN(C)c1ccc(-c2nc3cnccn3c2Nc2ccc3c(c2)OCCO3)cc1 | 11.3 µM (active) |
| Cc1nc(C)c(-c2csc(Nc3ccc(N)cc3)n2)s1 | 7.48 µM (active) |
| COc1ccc(N2C3=C(CC4=C2CCCC4=O)C(=O)CCC3)cc1 | inactive |
| CCOC(=O)c1[nH]c2ccccc2c1NC(=S)Nc1cccc(C)c1C | 29 µM (active) |
| CCOC(=O)c1[nH]nc(-c2cc(CC)c(O)cc2O)c1-c1cscn1 | 7.84 µM (active) |
| CC(=O)Nc1ccc(N2CCCCC2)cc1 | 12.1 µM (active) |
| CC(=O)N1CCN(c2ccc(NCc3ccc(C)s3)cc2)CC1 | 3.62 µM (active) |
| Cc1coc2c(O)cc3c(c12)OC1(N2CCCCC2)C(=O)NCCCC31 (configuration not stated) | inactive |
| COC(C(=O)N/N=C(\C)CC(=O)Nc1ccc(N(C)C)cc1)c1ccccc1 (configuration not stated) | 6.98 µM (active) |
| CCCc1cc(=O)oc2cc(C)c(CN3CCCC3)c(O)c12 | inactive |
| C=CCOc1c(CNc2ccc3[nH]c(=O)[nH]c3c2)cccc1OC | 3.28 µM (active) |
| Cc1ccc(S(=O)(=O)/N=C2/NC(=O)/C(=C\c3ccco3)S2)cc1 | inactive |
| NC(=O)c1sc2nnc(-c3ccccc3)c(-c3ccccc3)c2c1N | inactive |
| O=C1NC(=S)S/C1=C\c1ccc(SCc2ccccc2)o1 | inactive |
| Cc1cc2cc3c(N)[nH]nc3nc2cc1C | 6.68 µM (active) |
| CCOC(CNC(=O)C1CCN(S(=O)(=O)c2ccc3nc4c(c(C(=O)O)c3c2)CCCCC4)CC1)OCC | inactive |
| COc1ccc(NC2CCCN(C(=O)c3cccc(C(F)(F)F)c3)C2)cc1OC (configuration not stated) | 12 µM (active) |

| Compound | IC50 |
| --- | --- |
| COc1cc(/C=C(\C#N)c2nc3ccccc3n2C)cc(OC)c1O | 6.31 µM (active) |
| Cc1cc(O)ccc1N/C=C1\CCCC1=O | 10.2 µM (active) |
| Cc1ccc(/C=N/N2C(=O)c3ccccc3NC2c2ccc(C)cc2)cc1 (configuration not stated) | inactive |
| Cc1cc(-c2n[nH]c(=S)n2/N=C/C=C/c2ccco2)n[nH]1 | 97.4 µM (active) |
| COc1c2ccoc2nc2c(OC)c(O)ccc12 | 11.5 µM (active) |
| FC(F)(F)c1ccc(Cl)c(-n2c(-c3cc(-c4ccco4)[nH]n3)n[nH]c2=S)c1 | inactive |
| C=CCn1c(CNc2ccccc2)nnc1SCC(=O)N/N=C/c1ccc(O)cc1O | 4.22 µM (active) |
| O=C(COC(=O)CSc1ccc([N+](=O)[O-])cc1)NCCc1ccccc1 | inactive |
| Cc1csc(N/N=C/c2ccc(O)c([N+](=O)[O-])c2)n1 | 13.2 µM (active) |
| O=C1/C(=C/c2ccco2)SC(=S)N1CCC(=O)N1CCCCC1CCO (configuration not stated) | inactive |
| N#Cc1ccsc1NC(=O)CN1CCN(c2ccc(O)cc2)CC1 | 6.3 µM (active) |
| COc1ccc(NC2CCCN(C(=O)CCn3cccn3)C2)cc1 (configuration not stated) | 5.33 µM (active) |
| CCNC(=O)COC(=O)/C=C/c1cccc(F)c1 | inactive |
| N#CC(C#N)=C1C=CC=CN1/C(=C\c1ccco1)C(=O)c1ccc(Br)cc1 | inactive |
| COc1cc(/C=C(\C#N)c2ccccn2)cc(OC)c1O | 4.83 µM (active) |
| CCOc1cc(NS(=O)(=O)c2ccc(NC(C)=O)cc2)c(OCC)cc1NC(=O)c1cccs1 | 7.08 µM (active) |
| COc1ccc(-c2c(C)nn3c(-c4ccccc4)cc(C)nc23)cc1 | inactive |
| NC(=O)Cn1c(=O)n(Cc2ccco2)c(=O)c2c3c(sc21)CCCCC3 | inactive |
| COc1cc(CNc2ccc(N3CCOCC3)cc2)ccc1OCC(=O)NC(C)(C)C | 4.7 µM (active) |
| Cc1occc1-c1nnc(SCC(=O)Nc2ccc(F)cc2)n1Cc1ccccc1 | inactive |
| COc1ccc(/C=N/NC(=O)c2ccoc2C)cc1O | 5.08 µM (active) |
| C[C@H](CCC(=O)O)[C@H]1CC[C@H]2[C@@H]3CC[C@@H]4C[C@H](O)CC[C@]4(C)[C@H]3CC[C@]12C | inactive |
